Screening data (PubChem BioAssay)
GPT2 inh: GPT2 alanine aminotransferase inhibition; Q8TD30; Potency, µM (series often up to 57.7 µM), actives largely listed as inhibitors; AID 1671188; hit rate 0.25% among 100,000; Recombinant GPT2, coupled pyruvate oxidase/HRP Amplex Red fluorescence; also: nearly all actives have a fitted effect of over 60% in size
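Fluorescence read-out: pyruvate from GPT2 turnover coupled to pyruvate oxidase, HRP and Amplex Red (0.2mM ThPP, 0.2U/mL PO and HRP, 50uM Amplex final). Substrates 250uM a-KG, 2mM L-alanine; enzyme 10ng/uL; 30 min RT.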
HEK293 tox: cytotoxic compounds in HEK 293 cells; HEK 293 viability, ATP luminescence (CellTiter-Glo), 48-72 h; Potency, µM (highest dose often 115 µM), actives largely listed as inhibitors; AID 1345083; hit rate 6.6% among 94,000; also: nearly all actives have a fitted effect of over 60% in size
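Cells seeded first (HEK 293, 250 cells/well), then compound added by pintool. Incubation ran 48 or 72 hr at 37 degree Celsius. CellTiter-Glo was added and luminescence imaged after 10 min at room temperature.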
hNpr1 antagonist: human Npr1 receptor antagonism; hit rate 1.6% among 76,000; HEK293 hNpr1 GloSensor cGMP, ANP-stimulated luminescence; P16066; Potency, µM (top dose mostly 46.3 µM), usual class: inhibitors; calls by dose curve; also: nearly all actives have a fitted effect of over 60% in size
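Compound pre-incubated 30 min at room temperature on GloSensor-loaded HEK293 cells stably carrying hNpr1 and the pGS-40F cGMP biosensor. Stimulation uses hNppA at 0.1 nM final; luminescence is taken at baseline and 20 min post-agonist.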
FLuc inh: blocks purified firefly luciferase enzyme activity; purified P. pyralis luciferase, luminescence, biochemical; hit rate 2.5% among 76,000; Potency, µM (series often up to 115 µM), most hits filed as inhibitors; also: nearly all actives have a fitted effect of over 65% in size
Target sequence (P08659 whole entry, looked up): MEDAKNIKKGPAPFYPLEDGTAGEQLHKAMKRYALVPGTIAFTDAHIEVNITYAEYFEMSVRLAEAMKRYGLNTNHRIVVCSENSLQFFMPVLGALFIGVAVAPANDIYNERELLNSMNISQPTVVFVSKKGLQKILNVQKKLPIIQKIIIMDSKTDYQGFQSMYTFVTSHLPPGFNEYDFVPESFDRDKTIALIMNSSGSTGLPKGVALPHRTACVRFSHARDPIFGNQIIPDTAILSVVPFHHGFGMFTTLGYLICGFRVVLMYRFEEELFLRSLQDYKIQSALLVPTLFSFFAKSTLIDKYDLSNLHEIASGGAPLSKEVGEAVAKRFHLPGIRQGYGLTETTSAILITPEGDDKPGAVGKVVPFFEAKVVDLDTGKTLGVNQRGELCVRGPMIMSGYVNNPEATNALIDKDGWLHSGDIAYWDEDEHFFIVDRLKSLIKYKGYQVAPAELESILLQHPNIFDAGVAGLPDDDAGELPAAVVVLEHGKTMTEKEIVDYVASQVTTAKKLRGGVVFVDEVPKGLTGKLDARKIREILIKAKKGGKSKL
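Cell-free enzyme assay, 10nM P. pyralis luciferase, luciferin and ATP each at 10uM. Inhibition profiled over a 6-point titration, read as luminescence.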
NIH3T3 tox: kills NIH 3T3 cells. NIH 3T3 viability, CellTiter-Glo ATP luminescence, 48-72 h. Potency, µM (titrated, usually from 96.7 µM), hits mostly inhibitors. hit rate 4.3% among 94,000. AID 1345082; also: nearly all actives have a fitted effect of over 55% in size
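Cells were seeded at 400 per well, treated with pin-transferred compound, and kept 48 or 72 hr at 37 °C before CellTiter-Glo addition and luminescence imaging of cellular ATP.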
NPR1 antag cnf: confirmation of human Npr1 natriuretic peptide receptor antagonists; hit rate 76% among 1,400; Potency, µM (top dose mostly 57.6 µM), usual class: inhibitors; shares compounds with hNpr1 antagonist; AID 1347044; HEK293 hNpr1 cGMP GloSensor luminescence, ANP-stimulated; calls by dose curve; also: nearly all actives have a fitted effect of over 70% in size
Npr2 selectivity: selectivity test of Npr1 antagonists against human Npr2. shares compounds with hNpr1 antagonist. HEK293 hNpr2 GloSensor cGMP luminescence, CNP-stimulated. Potency, µM (doses to about 57.6 µM), hits mostly inhibitors. hit rate 67% among 1,400. AID 1347046; calls by dose curve; also: nearly all actives have a fitted effect of over 70% in size
FLuc counter: inhibits firefly luciferase, false Npr1 antagonist flag; shares compounds with hNpr1 antagonist; purified FLuc enzyme, luminescence, Km substrate; Potency, µM (top dose mostly 57.6 µM), most hits filed as inhibitors; hit rate 0.7% among 1,400
GloSensor ctrl: reduces cGMP signal in GloSensor control cells. shares compounds with hNpr1 antagonist. HEK293 GloSensor cGMP, SNP-stimulated, luminescence. Potency, µM (series often up to 57.6 µM), hits mostly inhibitors. hit rate 69% among 1,400. AID 1347051; calls by dose curve; also: nearly all actives have a fitted effect of over 70% in size
Of the large screens only hits and unclear results are named; the others gave an inactive call (follow-up assays come after a bar, where shown); ! = not active in a repeat. Rows were chosen to be rich in hits. Some 10% of all compounds tested hit in one or more screens of this group. Unless noted, calls follow the shape of the dose curve; as a rule, active = well fitted curve in the direction sought with a large enough effect; inconclusive = small, poorly fitted or top-dose-only effect, or another doubt; inactive = no such curve, though single readings can be large; an effect the other way counts as inactive or inconclusive.

O=C(c1ccc(F)cc1)N1CCC(Oc2ccccc2)C1 (configuration not stated)	none
Cc1cnc(NC(=O)c2ccc3c(c2)OCCN(CCC(C)C)C3)s1	HEK293 tox inconclusive, FLuc inh inconclusive, NIH3T3 tox inconclusive
CNC(=O)[C@@H]1C[C@H](n2cc(CNC(=O)Nc3cccc(Cl)c3)nn2)CN1	none
CCc1noc(-c2cn(C3CCN(C(=O)c4ccc(C(C)(C)C)cc4)C3)nn2)n1 (configuration not stated)	HEK293 tox inconclusive, hNpr1 antagonist 16µM, NIH3T3 tox inconclusive | NPR1 antag cnf 24µM | Npr2 selectivity inconclusive | FLuc counter inactive | GloSensor ctrl 27µM
CC(C)Cc1cn(CC2CCCN(C(=O)NC3CCCCCC3)C2)nn1 (configuration not stated)	HEK293 tox inconclusive, hNpr1 antagonist 10µM, NIH3T3 tox inconclusive | NPR1 antag cnf 17µM | Npr2 selectivity 17µM | FLuc counter inactive | GloSensor ctrl 12µM
O=C(c1ccc(Br)cc1)N1CCN(c2cc(-c3ccc(Cl)cc3)[nH]n2)CC1	HEK293 tox 45µM, hNpr1 antagonist inconclusive, NIH3T3 tox 40µM | NPR1 antag cnf 22µM | Npr2 selectivity 24µM | FLuc counter inactive | GloSensor ctrl 15µM
COc1cccc(-c2cc(C3CCN(S(=O)(=O)c4ccc(C(C)=O)cc4)CC3)[nH]n2)c1	HEK293 tox inconclusive, hNpr1 antagonist 14µM, NIH3T3 tox inconclusive | NPR1 antag cnf 24µM | Npr2 selectivity 24µM | FLuc counter inactive | GloSensor ctrl 24µM
CCOc1ccc(C(O)Cn2ccn3nc(-c4ccccc4C)cc3c2=O)cc1 (configuration not stated)	HEK293 tox 35µM, hNpr1 antagonist 13µM, NIH3T3 tox inconclusive | NPR1 antag cnf 17µM | Npr2 selectivity inconclusive | FLuc counter inactive | GloSensor ctrl 11µM
CS(=O)(=O)N1CC2(CCN(CC3CCCCC3)C2)Cc2ccccc21 (configuration not stated)	HEK293 tox inconclusive (no result: hNpr1 antagonist, FLuc inh)
Cn1cccc1-c1noc(C2CCN(C(=O)CCn3cnc4ccccc43)CC2)n1	HEK293 tox inconclusive (no result: hNpr1 antagonist, FLuc inh)
Cc1ccccc1NCc1nc2c(n1Cc1ccccc1)C(=O)N(C)CCN2	HEK293 tox inconclusive
COc1ccc(-c2nc(C3CC3)nc3c2CCN(Cc2ccc(C(F)(F)F)cc2)CC3)cc1	HEK293 tox inconclusive, NIH3T3 tox inconclusive (no result: hNpr1 antagonist, FLuc inh)
O=C1[C@@H]2C[C@@H](CN2Cc2ccc(C(F)(F)F)cc2)Oc2ccccc2N1Cc1cccnc1	HEK293 tox 35µM, NIH3T3 tox inconclusive | NPR1 antag cnf inconclusive | Npr2 selectivity inactive | FLuc counter inactive | GloSensor ctrl inactive
O=C1COc2ccc(Nc3ccc(Cl)cc3)nc2CN1Cc1nc2ccccc2s1	HEK293 tox 31.6µM, hNpr1 antagonist inconclusive, NIH3T3 tox 39.8µM | NPR1 antag cnf inconclusive | Npr2 selectivity inconclusive | FLuc counter inactive | GloSensor ctrl inconclusive
COc1cccc(CN2CCC(Oc3ccc(-c4noc(C5CC5)n4)cc3)C2)c1 (configuration not stated)	HEK293 tox 40µM, hNpr1 antagonist 11µM, NIH3T3 tox inconclusive | NPR1 antag cnf inconclusive | Npr2 selectivity inconclusive | FLuc counter inactive | GloSensor ctrl 27µM
CC(C)S(=O)(=O)N1CC(Oc2ccc(-c3noc(C4CCOCC4)n3)cc2)C1	HEK293 tox inconclusive, hNpr1 antagonist 2.2µM | NPR1 antag cnf 11µM | Npr2 selectivity 12µM | FLuc counter inactive | GloSensor ctrl 11µM
O=C(C1CC1)N1CC(Oc2ccc(-c3noc(C4CCOCC4)n3)cc2)C1	HEK293 tox inconclusive, hNpr1 antagonist 10µM, NIH3T3 tox inconclusive | NPR1 antag cnf 9.7µM | Npr2 selectivity 11µM | FLuc counter inactive | GloSensor ctrl 9.7µM
COc1ccc(C(=O)NC2CCN(c3cc(-c4ccc(OC)cc4)[nH]n3)CC2)cc1	HEK293 tox inconclusive, NIH3T3 tox inconclusive
CCn1cc(-c2cc3c(cn2)CN(CCc2ccccc2)CCN3)cn1	HEK293 tox inconclusive, NIH3T3 tox inconclusive
CC(C)(C)C(=O)Nc1cc(-c2cccnc2)nn1-c1ccccc1	HEK293 tox inconclusive, NIH3T3 tox inconclusive (no result: hNpr1 antagonist, FLuc inh)
CN(C)c1cccc(-c2cn(C)c(=O)n3cc(COc4ccnn4C)nc23)c1	HEK293 tox inconclusive, NIH3T3 tox inconclusive
O=c1[nH]c(C2CCN(Cc3ccc(-c4cccnc4)cc3)CC2)nc2ccc(F)cc12	HEK293 tox inconclusive, hNpr1 antagonist inconclusive, NIH3T3 tox 5.62µM! | NPR1 antag cnf 19.3µM | Npr2 selectivity 19.3µM | FLuc counter inactive | GloSensor ctrl 17.2µM
COc1ccc(CNC(=O)c2cc3c(s2)CCN(C(=O)c2ccccc2)C3)cc1OC	HEK293 tox inconclusive, hNpr1 antagonist 2.5µM, NIH3T3 tox inconclusive | NPR1 antag cnf 3.4µM | Npr2 selectivity 4.8µM | FLuc counter inactive | GloSensor ctrl 3.1µM
COc1ccc(C(CC(=O)N2CCCC2)c2c[nH]c3ccccc23)cc1 (configuration not stated)	HEK293 tox inconclusive, FLuc inh inconclusive
O=C(c1cccc2[nH]ccc12)N1CCCN(c2cc(-c3ccc(Cl)cc3)[nH]n2)CC1	GPT2 inh inconclusive, HEK293 tox inconclusive, hNpr1 antagonist 10µM, NIH3T3 tox inconclusive | NPR1 antag cnf 15µM | Npr2 selectivity 19µM | FLuc counter inconclusive | GloSensor ctrl 14µM
CCN(CC)C(=O)C(C)[C@@H]1CC[C@@]2(C)Cc3sc(NC(=O)C4CC4)nc3[C@@H](C)[C@@H]2[C@H]1O (some centres not stated)	none
CC(=O)Nc1ccc(CN2CCC(N3Cc4ccccc4C3=O)CC2)cc1	none (no result: hNpr1 antagonist, FLuc inh)
